Bioassay records as filed in PubChem BioAssay.
MPTP block = blocks calcium-induced mitochondrial swelling. isolated mouse mitochondria, Ca2+ swelling absorbance, 30 min. inhibition, % at 10 µM. 360,000 tested, 1.4% active. AID 602449;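 active means inhibition of 50% or more, scaled per plate between neutral and stimulator controls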
ADAM10 inh = inhibits human ADAM10 | 370,000 tested, 0.62% active | recombinant ADAM10, EDANS/DABCYL FRET peptide cleavage, 3 h | inhibition, % at 7 µM | O14672;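 active means inhibition above a per-campaign cutoff equal to the mean of compounds falling between control-based bounds plus 3 SD, cut at about 20% in these data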
rCAG RNA binder = binds r(CAG) RNA repeats; r(CAG) RNA repeat, TO-PRO-1 dye displacement fluorescence; inhibition, % at 3 µM; 370,000 tested, 1.3% active; AID 651821;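 active means inhibition above the plate cutoff, the mean of all test compounds on that plate plus 3 SD, cut at about 35% in these data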;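 further: higher means more dye released from RNA so lower well fluorescence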
ADAM17 inh = inhibitors of human ADAM17 | P78536 | recombinant ADAM17, EDANS/DABCYL FRET peptide cleavage | inhibition, % at 6.95 µM | 370,000 tested, 0.83% active | AID 720648;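 active means inhibition above the mean of compounds lying between control limits plus 3 SD, set per campaign, cut at about 8.5% in these data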
Pemphigus Ab inh = human desmoglein-3 autoantibody binding inhibition. P32926. DSG3-coupled beads, scFv-anti-DSG3-GFP binding, flow cytometry; active compounds read low. binding (percent of control), % at 10 µM. 310,000 tested, 0.48% active;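 active means binding more than 3 SD below its plate's average and above zero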;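 further: hits lower antibody fragment binding to DSG3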
KLK7 zymogen act = activators of human kallikrein-7 zymogen; P49862; purified proKLK7, EDANS-DABCYL substrate fluorescence; 100% is mature enzyme control, 0% vehicle; activation, % at 7 µM; 370,000 tested, 0.9% active; AID 652039;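 active means activation above the mean of all tested compounds plus 3 SD, computed per campaign excluding outliers beyond control limits, cut at about 13% in these data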
Target sequence (P49862 whole entry, looked up): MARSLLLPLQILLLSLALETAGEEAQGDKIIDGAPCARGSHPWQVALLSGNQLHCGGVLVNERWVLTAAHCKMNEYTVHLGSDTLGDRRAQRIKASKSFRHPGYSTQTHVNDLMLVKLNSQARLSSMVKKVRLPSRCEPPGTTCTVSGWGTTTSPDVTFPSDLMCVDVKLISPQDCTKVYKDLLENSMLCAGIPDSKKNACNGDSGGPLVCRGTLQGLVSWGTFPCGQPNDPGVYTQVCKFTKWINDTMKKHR
ADAM10 confirm = human ADAM10 inhibition, confirmation. ADAM10 QFRET peptide cleavage, EDANS fluorescence. shares compounds with ADAM10 inh. inhibition, % at 6.95 µM. AID 743208. 2,100 tested, 1% active;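 active means inhibition above about 20% chosen separately for each screening run, limit read from the data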
ADAM17 counter = counter-screen for ADAM10 exosite inhibitors: inhibitors of human ADAM17 | ADAM17 QFRET peptide cleavage, EDANS fluorescence | 2,100 tested, 0.5% active | inhibition, % at 6.95 µM | shares compounds with ADAM10 inh | AID 743214;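 active means mean triplicate inhibition above the solvent-only control wells' mean plus 3 SD, cut at about 12% in these data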
ADAM10 ctr = ADAM10 inhibition, counter-screen for ADAM17 exosite hits; shares compounds with ADAM17 inh; recombinant ADAM10, EDANS/DABCYL FRET peptide cleavage, 3 h; inhibition, % at 6.95 µM; 2,900 tested, 47% active; AID 743256;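 active means mean inhibition over the triplicate runs exceeds the activity threshold set in the earlier primary screen, cut at about 20% in these data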
ADAM17 confirm = confirmation of inhibitors of human ADAM17 | shares compounds with ADAM17 inh | recombinant ADAM17, EDANS/DABCYL QFRET peptide cleavage | inhibition, % at 6.95 µM | 2,900 tested, 65% active | AID 743257;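 active means mean inhibition across replicates above the hit cutoff set in the primary screen, cut at about 8.5% in these data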
A number is an active result; – = inactive; · = no result given. Only some compounds are listed: those with a hit (about 4.7% of all), similar ones and a draw of the others.

SMILES | MPTP block | ADAM10 inh | rCAG RNA binder | ADAM17 inh | Pemphigus Ab inh | KLK7 zymogen act | ADAM10 confirm | ADAM17 counter | ADAM10 ctr | ADAM17 confirm
COC(=O)C1=C(c2cc3ccccc3s2)C[C@@H]2CC[C@H]1N2C(=O)NCC1CC1 | – | – | – | – | – | – | · | · | · | ·
CCC(=Nc1cc(OC)ccc1OC)c1c(O)[nH]c(=O)[nH]c1=O | – | 21 | – | – | – | – | – | – | · | ·
O=C(N/N=C/c1c(O)n(C2CCCCC2)c(=S)[nH]c1=O)c1ccccc1 | – | – | – | – | · | – | · | · | · | ·
Cc1ccc(NP(=O)(Oc2ccccc2F)Oc2ccccc2F)cc1 | – | 21 | – | – | – | – | – | – | · | ·
CCc1ccc(NP(=O)(Oc2ccccc2F)Oc2ccccc2F)cc1 | – | 26 | – | 12 | – | – | – | – | 35 | 20
Cc1cccc(OCC(=O)N2CCN(Cc3ccncc3)CC2)c1 | – | – | – | 11 | – | – | · | · | – | –
CN1C(=O)/C(=C\c2ccc(Br)s2)C(=O)NC1=S | – | – | – | – | – | – | · | · | · | ·
CCCCC(=O)N/N=C/c1c(O)n(Cc2ccco2)c(=O)[nH]c1=O | – | – | – | – | – | – | · | · | · | ·
COc1cccc(NP(=O)(Oc2ccccc2Cl)Oc2ccccc2Cl)c1 | – | 23 | – | 10 | – | – | – | – | 45 | 18
CCCNC(=O)N1[C@H]2CC[C@@H]1C(C(=O)OC)=C(c1ccc(-c3ccccc3)c(F)c1)C2 | – | 26 | – | 16 | – | – | – | – | – | 10
COC(=O)C1=C(c2ccc(F)cc2OCc2ccccc2)C[C@@H]2CC[C@H]1N2C(=O)NCc1ccccc1OC | – | 28 | – | 15 | – | – | – | – | 21 | 13
COC(=O)C1=C(c2cc3ccccc3s2)C[C@@H]2CC[C@H]1N2C(=O)NCc1ccc(C(F)(F)F)cc1 | – | 24 | – | 12 | – | – | – | – | – | 12
CCN(CC)c1ccc(/C=C2\C(=O)NC(=O)N(Cc3ccco3)C2=O)cc1 | – | – | – | – | – | – | · | · | · | ·
COC(=O)C1=C(c2ccc(-c3ccccc3)c(F)c2)C[C@@H]2CC[C@H]1N2C(=O)NCCOc1ccccc1Cl | – | 28 | – | 17 | – | – | – | – | 28 | 17
COC(=O)C1=C(c2ccccc2OCc2ccccc2)C[C@@H]2CC[C@H]1N2C(=O)NCCc1ccc(F)cc1 | – | 21 | – | 10.0 | – | – | – | – | – | –
COc1ccc(N2C(=O)NC(=O)/C(=C\c3ccccc3[N+](=O)[O-])C2=O)cc1 | – | – | – | – | – | – | · | · | · | ·
CCCCn1c(=O)c(C=Nc2ccc(Cl)cc2)c(O)n(Cc2ccco2)c1=O | – | – | – | – | – | – | · | · | · | ·
O=C1NCN(c2ccccc2)C12CCN(C(c1cccc3ccccc13)c1nnnn1Cc1ccccc1)CC2 (configuration not stated) | – | 21 | – | 9.9 | · | – | – | – | 41 | 17
CCC(C)n1c(O)c(C=NCCN2CCOCC2)c(=O)[nH]c1=S (configuration not stated) | – | – | – | – | – | – | · | · | · | ·
Nc1ccc(Sc2ccc(N)cc2)cc1 | – | – | – | – | – | – | · | · | · | ·
Cc1ccc(C(O)(C(=O)OC(C)C)C(O)c2ccccc2)cc1 (configuration not stated) | – | – | – | – | · | – | · | · | · | ·
